In PubChem BioAssay (EPA / NIEHS) one finds outcome and AC50 data, which are given here for twelve molecules.

Read-out in test [1]: Plasminogen activator inhibitor-1 (PAI1), SERPINE1 (gene 5054)
Nature of the test: BSK_MyoF_PAI1: BioMAP Diversity Plus: MyoF Assay for Plasminogen activator inhibitor-1 (PAI1) Biomarker Activity (AID 2284256).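 As to outcome: PAI-1 protein level measured by ELISA in fibroblast cultures; PAI-1 read 24 h after compound addition.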 The settings on record: primary human lung fibroblasts. A digest of the protocol:
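Human lung fibroblasts (MyoF system) were exposed to test chemicals for 24 h, then PAI-1 was quantified by ELISA. Activity was fitted in the positive (signal-gain) direction relative to DMSO vehicle as baseline.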

Read-out in a further test: CD69, CD69 (gene 969)
Kind of test: BSK_IMphg_CD69: BioMAP Diversity Plus: IMphg Assay for CD69 Biomarker Activity (AID 2284257). The settings on record: primary human endothelial cells with macrophages. An outline of the steps: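 Human venular endothelial cells co-cultured with macrophages; CD69 quantified by ELISA 24 h after compound addition. Activity fitted in the positive direction relative to DMSO baseline; cytotoxicity tracked in parallel cultures via SRB total-protein staining.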

Read-out in test [2]: Eotaxin 3, CCL26 (gene 10344)
Nature of the test: BSK_BF4T_Eotaxin3: BioMAP Diversity Plus: BF4T Assay for Eotaxin 3 Biomarker Activity (AID 2284258). Conditions: primary human bronchial epithelial cells with fibroblasts. A digest of the protocol:
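Co-culture of human bronchial epithelial cells and dermal fibroblasts, exposed to chemicals for 24 h versus DMSO. Eotaxin-3 quantified by ELISA; cytotoxicity checked in parallel cultures by sulforhodamine B total-protein staining.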

Read-out in test [3]: Monocyte Chemoattractant Protein-1 (MCP1), CCL2 (gene 6347)
Kind of test: BSK_BF4T_MCP1: BioMAP Diversity Plus: BF4T Assay for Monocyte Chemoattractant Protein-1 (MCP1) Biomarker Activity (AID 2284259). The settings on record: primary human bronchial epithelial cells with fibroblasts. An outline of the steps: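 Co-culture of bronchial epithelial cells and dermal fibroblasts dosed with chemical; MCP-1 measured by ELISA 24 h later. Activity fitted in positive direction versus DMSO; cytotoxicity checked by SRB staining in parallel cultures.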

Read-out in test [4]: Intercellular Adhesion Molecule 1 (ICAM1), ICAM1 (gene 3383)
Kind of test: BSK_BF4T_ICAM1: BioMAP Diversity Plus: BF4T Assay for Intercellular Adhesion Molecule 1 (ICAM1) Biomarker Activity (AID 2284260). Conditions: primary human bronchial epithelial cells with fibroblasts. An outline of the steps:
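Co-culture of human bronchial epithelial cells and dermal fibroblasts exposed 24 h to chemical; cell-surface ICAM-1 quantified by ELISA. Parallel SRB total-protein staining assessed cytotoxicity; activity fitted relative to DMSO.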

Read-out in test [5]: Interleukin-8 (IL8), CXCL8 (gene 3576)
Kind of test: BSK_MyoF_IL8: BioMAP Diversity Plus: MyoF Assay for Interleukin-8 (IL8) Biomarker Activity (AID 2284261). Conditions: primary human lung fibroblasts. An outline of the steps:
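IL-8 quantified by ELISA after 24 h compound exposure of primary human lung fibroblasts. SRB staining of parallel cultures flagged cytotoxicity; DMSO served as baseline.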

Read-out in the next test: CD90, THY1 (gene 7070)
Kind of test: BSK_BF4T_CD90: BioMAP Diversity Plus: BF4T Assay for CD90 Biomarker Activity (AID 2284262). The settings on record: primary human bronchial epithelial cells with fibroblasts. A digest of the protocol: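 Co-culture of human bronchial epithelial cells and dermal fibroblasts, 24 h compound exposure. Cell-surface CD90 measured by ELISA relative to DMSO; parallel SRB total-protein staining for cytotoxicity.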

Read-out in test [6]: Interleukin-8 (IL8), CXCL8 (gene 3576)
Nature of the test: BSK_BF4T_IL8: BioMAP Diversity Plus: BF4T Assay for Interleukin-8 (IL8) Biomarker Activity (AID 2284263). The settings on record: primary human bronchial epithelial cells with fibroblasts. An outline of the steps: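 Human bronchial epithelial cells with dermal fibroblasts co-culture; IL-8 measured by ELISA 24 hours after dosing, fitted vs DMSO. Cytotoxicity tracked in parallel cultures by SRB total-protein staining.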

Read-out in test [7]: Interleukin-1 alpha (IL1a), IL1A (gene 3552)
Kind of test: BSK_BF4T_IL1a: BioMAP Diversity Plus: BF4T Assay for Interleukin-1 alpha (IL1a) Biomarker Activity (AID 2284264). Conditions: primary human bronchial epithelial cells with fibroblasts. An outline of the steps:
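Human bronchial epithelial cells co-cultured with dermal fibroblasts, dosed and read at 24 h. Secreted/surface IL-1α quantified by ELISA; gain-of-signal fitted relative to DMSO baseline. Parallel SRB total-protein staining tracked cytotoxicity.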

Read-out in test [8]: Macrophage Inflammatory Protein-1 Alpha (MIP1a), CCL3 (gene 6348)
Kind of test: BSK_IMphg_MIP1a: BioMAP Diversity Plus: IMphg Assay for Macrophage Inflammatory Protein-1 Alpha (MIP1a) Biomarker Activity (AID 2284255). Conditions: primary human endothelial cells with macrophages. A digest of the protocol: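 Co-culture of human venular endothelial cells and macrophages exposed to compounds for 24 h; MIP-1a measured by ELISA relative to DMSO. Cytotoxicity assessed in parallel cultures by sulforhodamine B total-protein staining at 560 nm.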

SMILES strings stand for the structures. Several values for one entry are separate records, joined by “and”; a condition that tells them apart may be missing. Identical values can stand only once. A structure can be active in one record and inactive in another. Activity calls are given as the source filed them. The calls were made as follows: active = hit-call score of the fitted dose curve at least 0.9, where 1 is the maximum; inactive = score below 0.9.

With `O=P(O)(O)OCCC(F)(F)C(F)(F)C(F)(F)C(F)(F)C(F)(F)C(F)(F)F`, the outcome is “inactive” in test [1]; “inactive” with CD69, CD69 (gene 969); “inactive” in test [2]; “inactive” in [3]; “inactive” in [4]; “inactive” in [5]. Further, the outcome was “inactive” with CD90, THY1 (gene 7070) and “inactive” in [6].

As to `OCCCC(F)(F)C(F)(F)C(F)(F)C(F)(F)C(F)(F)C(F)(F)C(F)(F)F`, the AC50 (as a rule, the concentration at which the activity in the assay is half-maximal) is 51.2 µM (active) and 52.2 µM (active) in test [1]; 50 µM (active) with CD69, CD69 (gene 969); 52.3 µM (active) in test [2]; 38.4 µM (active) and 43.2 µM (active) in [3]; 23.7 µM (active) and 34 µM (active) in test [4]; 58.5 µM (active) in [5]. For the same molecule, the AC50 with CD90, THY1 (gene 7070) is 30 µM (active) and 21.3 µM (active); in test [6], 40.5 µM (active) and 45.3 µM (active); in [7] it was 51.6 µM (active) and 55.4 µM (active). Also, the outcome in the test with CD69, CD69 (gene 969) is “inactive”; in test [2], “inactive”; in test [5], “inactive”.

In the case of `O=C(O)C(F)(F)C(F)(F)C(F)(F)C(F)(F)C(F)(F)C(F)(F)C(F)(F)C(F)(F)C(F)(F)C(F)(F)C(F)(F)C(F)(F)C(F)(F)F`, the outcome in test [8] is “inactive”; in [1] it was “inactive”; in the test with CD69, CD69 (gene 969), “inactive”; in test [2], “inactive”; in test [3], “inactive”; in [4], “inactive”. The outcome in test [5] was “inactive”; with CD90, THY1 (gene 7070), “inactive”; in [6] it was “inactive”; in test [7], “inactive”.

As to `O=S(=O)(OCC(F)F)C(F)(F)F`, the outcome is “inactive” in [8]; “inactive” with CD69, CD69 (gene 969); “inactive” in [2]; “inactive” in [3]; “inactive” in [4]; “inactive” in test [5]. Further, the outcome is “inactive” with CD90, THY1 (gene 7070) and “inactive” in [6].

On to `O=C(O)C(F)(F)C(F)(F)C(F)F`, for which the outcome was “inactive” in test [1]; “inactive” with CD69, CD69 (gene 969); “inactive” in test [2]; “inactive” in test [3]; “inactive” in test [4]; “inactive” in test [5]. For the same molecule, the outcome in the test with CD90, THY1 (gene 7070) was “inactive”; in [6], “inactive”.

For the molecule `O=C(O)C(F)(F)C(F)(F)C(F)(F)C(F)(F)C(F)(F)C(F)(F)C(F)(F)C(F)(F)C(F)(F)C(F)F`, the outcome was “inactive” in test [8]; “inactive” in test [1]; “inactive” in the test with CD69, CD69 (gene 969); “inactive” in test [2]; “inactive” in [5]; “inactive” in test [6]. For the same molecule, the AC50 in test [1] is 23.6 µM (active); with CD69, CD69 (gene 969), 30 µM (active); in test [2], 5.95 µM (active); in test [3], 13.3 µM (active) and 3.36 µM (active); in [4] it was 25.6 µM (active) and 17.8 µM (active); with CD90, THY1 (gene 7070), 17.3 µM (active) and 1.67 µM (active). In addition, the AC50 in test [7] is 38.8 µM (active) and 20.5 µM (active).

Turning to `C=CC(F)(F)C(F)(F)C(F)(F)C(F)(F)C(F)(F)C(F)(F)C(F)(F)C(F)(F)C=C`, the outcome in [1] was “inactive”; in the test with CD69, CD69 (gene 969), “inactive”; in [2] it was “inactive”; in test [3] it was “inactive”; in [4], “inactive”; in [5], “inactive”. Besides, the outcome is “inactive” with CD90, THY1 (gene 7070); “inactive” in test [6]; “inactive” in [7].

As to `O=C(O)C=C(C(F)(F)F)C(F)(F)F`, the outcome in test [8] was “inactive”; in [1], “inactive”; in the test with CD69, CD69 (gene 969), “inactive”; in test [2], “inactive”; in test [3], “inactive”; in test [4], “inactive”. The outcome in test [5] was “inactive”; in the test with CD90, THY1 (gene 7070), “inactive”; in [6] it was “inactive”. In addition, the AC50 in test [2] was 10.8 µM (active).

As for `OCCCC(F)(F)C(F)(F)C(F)(F)F`, the outcome in test [8] was “inactive”; in test [1], “inactive”; with CD69, CD69 (gene 969), “inactive”; in [2], “inactive”; in test [3], “inactive”; in [4], “inactive”. The outcome is “inactive” in test [5]; “inactive” with CD90, THY1 (gene 7070); “inactive” in [6].

For `FC(F)(F)C(F)(F)C(F)(F)C(F)(F)C(F)(F)C(F)(F)CC1CO1` (centres undefined), the outcome in test [1] is “inactive”; with CD69, CD69 (gene 969) it was “inactive”; in test [2], “inactive”; in [3], “inactive”; in [4], “inactive”; in test [5], “inactive”. For the same molecule, the outcome with CD90, THY1 (gene 7070) is “inactive”; in [6] it was “inactive”; in test [7] it was “inactive”.

In the case of `FC(F)(F)C(F)(F)C(F)(F)N(C(F)(F)C(F)(F)C(F)(F)F)C(F)(F)C(F)(F)C(F)(F)F`, the outcome in test [1] was “inactive”; with CD69, CD69 (gene 969) it was “inactive”; in [2], “inactive”; in [3], “inactive”; in test [4] it was “inactive”; in test [5], “inactive”. Also, the outcome with CD90, THY1 (gene 7070) was “inactive”; in [6], “inactive”; in test [7], “inactive”. Besides, the concentration at half-maximal activity (AC50) in the test with CD69, CD69 (gene 969) was 1.09 µM (active).

For `C=CC(=O)OCC(F)(F)C(F)(F)C(F)(F)C(F)(F)C(F)(F)C(F)(F)C(F)(F)F`, the outcome in [1] was “inactive”; with CD69, CD69 (gene 969), “inactive”; in test [2] it was “inactive”; in [3], “inactive”; in [4], “inactive”; in [5], “inactive”. The outcome in the test with CD90, THY1 (gene 7070) was “inactive”; in [6], “inactive”.
